# Measurements: PubChem BioAssay
# Active and inactive are the calls of the source.
# Key:
# [1] = system: Plasmodium falciparum Sir2 (PF13_0152, Sir2A); assay: Plasmodium falciparum Sir2A binding compounds – biochemical, small-molecule microarray, 635 nm fluorescence, primary screen (AID 1098); settings: fluorescence 635 nm, higher = more signal;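 note: score merges spot fluorescence intensity with its signal-to-noise ratio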
# [2] = probe aDKK1 binding to arrayed compounds – biochemical, biotinylated probe, 635/667 nm fluorescence, primary screen (AID 1099); settings: small-molecule microarray, higher = more signal;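 note: score merges 667nm spot fluorescence with signal to noise across triplicate slides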
# [3] = probe aCHRDL2 binding to arrayed compounds – biochemical, biotinylated probe, 635/667 nm fluorescence, primary screen (AID 1100); settings: small-molecule microarray, higher = more signal
# [4] = change in splice reporter luminescence, either direction, cell-based, HEK293, spliceosome inhibition project, primary screen (AID 1101); settings: HEK293 splicing luciferase reporter, 24 h, higher = more signal, called active from +8 up or from −8 down;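 note: HEK293 cells carrying a splicing-competent luciferase reporter gene; test concentration not given here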
# [5] = molecular target: Fibroblast growth factor 10 (Homo sapiens) (UniProt O15520); assay: compounds binding fibroblast growth factor 10 – biochemical, small-molecule microarray, 635 nm fluorescence, primary screen (AID 1102); settings: FGF10 binding, fluorescence 635 nm, higher = more signal
# [6] = system: glycogen synthase kinase-3 (GSK3A per assay name; protocol says GSK3B); assay: compounds binding glycogen synthase kinase-3 – biochemical, small-molecule microarray, 635 nm fluorescence, GSK3A, primary screen (AID 1103); settings: fluorescence 635 nm, higher = more signal; note: the record names both GSK3A and GSK3B
# [7] = molecular target: Epidermal growth factor receptor (Homo sapiens) (UniProt P00533); assay: compounds binding epidermal growth factor receptor – biochemical, small-molecule microarray, 635 nm fluorescence, primary screen (AID 1104); settings: EGFR binding, higher = more signal;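 note: score merges 667 nm emission intensity with spot signal to noise over triplicate slides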
# [8] = molecular target: Follistatin-related protein 3 (Homo sapiens) (UniProt O95633); assay: compounds binding follistatin-related protein 3 – biochemical, small-molecule microarray, 635 nm fluorescence, primary screen (AID 1105); settings: FSTL3 binding, higher = more signal;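 note: score merges emission near 667 nm and signal to noise per printed spot across three slides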
# [9] = molecular target: Dickkopf-related protein 1 (Homo sapiens) (UniProt O94907); assay: small molecules binding DKK1 protein – biochemical, small-molecule microarray, 635 nm fluorescence scan, primary screen (AID 1106); settings: higher = more signal;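 note: score merges emission near 667 nm with signal to noise over three replicate slides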
# [10] = system: Inhibin beta A chain (activin A); assay: small molecules binding activin A – biochemical, small-molecule microarray, 635 nm fluorescence scan, primary screen (AID 1107); settings: INHBA, higher = more signal;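 note: mouse activin A protein probed at 4.33 µg/mL on printed slides; score merges bound-protein fluorescence near 667 nm with spot signal-to-noise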
# [11] = system: Human papillomavirus type 1a protein E7 (residues 44-93); assay: small molecules binding HPV E7 44-93 – biochemical, small-molecule microarray, residues 44-93, 635 nm fluorescence, primary screen (AID 1108); settings: fluorescence 635 nm, higher = more signal;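 note: E7 fragment applied at 1 µg/mL in TBST for 1 h at 4 C; score combines spot fluorescence with its signal to noise ratio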
# [12] = hepatitis C replication reporter changes, two-sided – Huh7 cells, luciferase reporter, HCV replication inhibitor project, primary screen (AID 1109); settings: Huh7 HCV replicon luciferase reporter, 48 h; higher = more signal;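 note: huh7 hepatoma cells harbouring a luciferase neomycin HCV replicon reporter; luciferase luminescence as measure of HCV replicon replication; test concentration not given here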
# [13] = molecular target: Left-right determination factor 2 (Homo sapiens) (UniProt O00292); assay: small molecules binding LEFTY2 protein – biochemical, small-molecule microarray, 635 nm fluorescence scan, primary screen (AID 1110); settings: higher = more signal
# [14] = molecular target: Calmodulin-1 (Homo sapiens) (UniProt P0DP23); assay: small molecules binding calmodulin-1 with EGTA – biochemical, small-molecule microarray, Cy5-labelled CALM1, profiling panel (AID 1111); settings: Cy5-CALM1 binding fluorescence, higher = more signal;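 note: labelled calmodulin applied in Tris saline Tween buffer holding calcium plus EGTA and DTT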
# [15] = molecular target: Calmodulin-1 (Homo sapiens) (UniProt P0DP23); assay: small molecules binding Ca-loaded calmodulin-1 – biochemical, small-molecule microarray, Cy5-labelled CALM1, plus calcium, artefact control for SMM control-protein annotation, profiling panel (AID 1112); settings: Cy5-CALM1 binding fluorescence, higher = more signal;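 note: score merges spot fluorescence with signal to noise from triplicate slides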
# [16] = probe aWnt5a binding to arrayed compounds – biochemical, biotinylated probe, 635/667 nm fluorescence, primary screen (AID 1113); settings: small-molecule microarray, higher = more signal;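 note: score merges 667 nm fluorescence intensity with signal-to-noise per printed feature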
# [17] = probe aShh binding to arrayed compounds – biochemical, biotinylated probe, 635/667 nm fluorescence, primary screen (AID 1114); settings: small-molecule microarray, higher = more signal;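 note: probe is biotin-labelled aShh protein from a stem cell growth factor screen; measures binding of labelled protein to compounds printed on the slide; score merges feature fluorescence at 667 nm with signal-to-noise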
# [18] = probe aNog binding to arrayed compounds – biochemical, biotinylated probe, 635/667 nm fluorescence, primary screen (AID 1115); settings: small-molecule microarray, higher = more signal;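 note: probe is biotinylated aNog protein used at 0.15 µg/mL for 1 h at 4 C; z-score combines 667 nm fluorescence of each spot with its signal to noise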
# [19] = molecular target: Torsin-1A-interacting protein 1 (Homo sapiens) (UniProt Q5JTV8); assay: compound microarray binding of lysate hLAP1 – cell lysate, small-molecule microarray, COS7 lysate, 635/667 nm fluorescence, primary screen (AID 1116); settings: 635 nm fluorescence, higher = more signal
# [20] = molecular target: Alpha-bungarotoxin (Bungarus multicinctus) (UniProt P60615); assay: compounds binding labelled alpha-BTX control protein – biochemical, small-molecule microarray, Alexa647 label, 635/667 nm fluorescence, artefact control for SMM control protein annotation, profiling panel (AID 1117); settings: alpha-BTX-A647 binding fluorescence, higher = more signal
# Sequence of Alpha-bungarotoxin (Bungarus multicinctus) (P60615 whole entry, looked up): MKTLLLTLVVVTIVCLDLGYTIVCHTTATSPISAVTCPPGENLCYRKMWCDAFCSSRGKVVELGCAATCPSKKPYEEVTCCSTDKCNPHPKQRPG
# Sequence of Dickkopf-related protein 1 (Homo sapiens) (O94907 whole entry, looked up): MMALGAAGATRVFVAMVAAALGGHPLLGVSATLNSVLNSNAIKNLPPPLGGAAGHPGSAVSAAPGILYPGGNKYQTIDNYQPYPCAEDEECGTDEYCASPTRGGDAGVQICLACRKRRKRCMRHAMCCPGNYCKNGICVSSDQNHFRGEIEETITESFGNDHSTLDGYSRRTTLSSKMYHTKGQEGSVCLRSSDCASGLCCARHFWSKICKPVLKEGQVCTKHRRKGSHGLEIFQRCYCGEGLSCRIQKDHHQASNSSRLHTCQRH
# Sequence of Follistatin-related protein 3 (Homo sapiens) (O95633 whole entry, looked up): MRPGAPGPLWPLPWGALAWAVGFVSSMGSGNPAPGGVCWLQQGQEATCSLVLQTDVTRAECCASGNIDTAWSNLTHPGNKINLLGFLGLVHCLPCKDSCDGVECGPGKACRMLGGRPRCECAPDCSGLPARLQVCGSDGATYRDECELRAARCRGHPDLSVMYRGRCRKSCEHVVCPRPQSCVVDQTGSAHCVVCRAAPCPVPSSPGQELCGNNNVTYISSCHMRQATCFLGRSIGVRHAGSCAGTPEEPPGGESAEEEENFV
# Sequence of Left-right determination factor 2 (Homo sapiens) (O00292 whole entry, looked up): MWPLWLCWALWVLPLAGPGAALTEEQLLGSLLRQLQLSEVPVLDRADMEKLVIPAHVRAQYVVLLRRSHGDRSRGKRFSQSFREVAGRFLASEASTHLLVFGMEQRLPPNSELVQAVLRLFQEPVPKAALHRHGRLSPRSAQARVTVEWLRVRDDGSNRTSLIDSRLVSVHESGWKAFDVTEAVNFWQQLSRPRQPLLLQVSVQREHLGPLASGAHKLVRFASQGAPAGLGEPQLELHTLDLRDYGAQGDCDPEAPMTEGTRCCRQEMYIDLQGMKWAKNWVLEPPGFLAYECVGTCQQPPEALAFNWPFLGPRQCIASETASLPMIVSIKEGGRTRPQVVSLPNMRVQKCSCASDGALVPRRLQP
# Sequence of Fibroblast growth factor 10 (Homo sapiens) (O15520 whole entry, looked up): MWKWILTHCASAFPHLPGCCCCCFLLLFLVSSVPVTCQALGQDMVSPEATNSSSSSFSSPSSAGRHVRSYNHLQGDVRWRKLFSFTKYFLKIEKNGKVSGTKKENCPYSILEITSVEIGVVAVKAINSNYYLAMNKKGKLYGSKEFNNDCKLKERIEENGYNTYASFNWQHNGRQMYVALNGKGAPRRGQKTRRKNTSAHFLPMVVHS
# Sequence of Epidermal growth factor receptor (Homo sapiens) (P00533 whole entry, looked up): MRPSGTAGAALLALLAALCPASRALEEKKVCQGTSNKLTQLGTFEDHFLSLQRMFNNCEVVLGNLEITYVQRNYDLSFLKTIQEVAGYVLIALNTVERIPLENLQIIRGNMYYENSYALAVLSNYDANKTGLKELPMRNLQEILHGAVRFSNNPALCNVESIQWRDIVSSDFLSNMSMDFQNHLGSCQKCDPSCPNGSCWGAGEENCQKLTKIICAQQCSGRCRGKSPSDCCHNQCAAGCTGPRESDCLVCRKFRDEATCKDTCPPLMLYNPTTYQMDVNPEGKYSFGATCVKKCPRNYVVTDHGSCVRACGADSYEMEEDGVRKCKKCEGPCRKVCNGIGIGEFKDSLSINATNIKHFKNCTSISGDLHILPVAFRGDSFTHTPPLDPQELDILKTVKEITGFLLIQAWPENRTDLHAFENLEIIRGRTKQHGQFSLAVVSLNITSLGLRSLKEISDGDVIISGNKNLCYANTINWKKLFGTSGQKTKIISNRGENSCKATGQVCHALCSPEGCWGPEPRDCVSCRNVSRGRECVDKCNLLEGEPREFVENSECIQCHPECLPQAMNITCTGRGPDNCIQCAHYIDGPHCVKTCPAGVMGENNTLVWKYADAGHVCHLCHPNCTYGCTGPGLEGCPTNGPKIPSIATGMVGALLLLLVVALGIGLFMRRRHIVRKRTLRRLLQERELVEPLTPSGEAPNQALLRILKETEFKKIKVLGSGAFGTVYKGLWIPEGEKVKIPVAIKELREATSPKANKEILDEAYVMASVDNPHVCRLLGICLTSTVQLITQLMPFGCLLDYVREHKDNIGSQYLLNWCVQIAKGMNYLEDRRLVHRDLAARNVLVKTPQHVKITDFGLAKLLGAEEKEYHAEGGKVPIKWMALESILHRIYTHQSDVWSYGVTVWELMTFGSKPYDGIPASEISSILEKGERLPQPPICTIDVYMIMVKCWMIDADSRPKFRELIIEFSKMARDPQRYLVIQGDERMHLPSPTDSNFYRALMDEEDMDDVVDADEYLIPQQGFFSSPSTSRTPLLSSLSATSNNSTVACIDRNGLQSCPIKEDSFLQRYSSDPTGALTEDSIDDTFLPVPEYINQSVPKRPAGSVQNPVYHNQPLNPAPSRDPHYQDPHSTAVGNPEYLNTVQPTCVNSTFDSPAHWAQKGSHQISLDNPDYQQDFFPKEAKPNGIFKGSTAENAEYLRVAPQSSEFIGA
# Sequence of Torsin-1A-interacting protein 1 (Homo sapiens) (Q5JTV8 whole entry, looked up): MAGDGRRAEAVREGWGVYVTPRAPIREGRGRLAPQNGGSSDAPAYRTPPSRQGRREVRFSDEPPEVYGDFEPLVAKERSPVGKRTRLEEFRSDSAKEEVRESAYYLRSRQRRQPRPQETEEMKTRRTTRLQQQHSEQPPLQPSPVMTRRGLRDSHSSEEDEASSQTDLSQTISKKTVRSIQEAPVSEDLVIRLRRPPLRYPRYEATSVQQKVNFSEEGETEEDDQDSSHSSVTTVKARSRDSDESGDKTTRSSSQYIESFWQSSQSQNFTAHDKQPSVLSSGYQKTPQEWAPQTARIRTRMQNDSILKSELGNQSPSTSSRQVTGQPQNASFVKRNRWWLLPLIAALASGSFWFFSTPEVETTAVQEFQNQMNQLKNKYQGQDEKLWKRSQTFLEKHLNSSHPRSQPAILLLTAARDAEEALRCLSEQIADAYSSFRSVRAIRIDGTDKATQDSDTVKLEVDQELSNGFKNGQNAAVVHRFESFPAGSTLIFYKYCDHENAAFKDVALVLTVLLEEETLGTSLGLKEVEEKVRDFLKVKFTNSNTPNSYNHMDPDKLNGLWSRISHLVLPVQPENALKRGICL
Compound,composite z-score [1],composite z-score [2],composite z-score [3],z-score [4],composite z-score [5],composite z-score [6],composite z-score [7],composite z-score [8],composite z-score [9],composite z-score [10],composite z-score [11],z-score [12],composite z-score [13],composite z-score [14],composite z-score [15],composite z-score [16],composite z-score [17],composite z-score [18],composite z-score [19],composite z-score [20]
COCCOC(=O)N1C(=O)[C@@]2(c3cc(C#CCNC(N)=O)ccc31)[C@H](C(=O)NC[C@H](O)c1ccccc1)[C@H]1C(=O)O[C@H](c3ccccc3)[C@H](c3ccccc3)N1[C@@H]2c1ccc(O)cc1,1.54,0.347,0.925,0.012 (inactive),0.477,0.0604,-0.0057,0.683,-0.347,0.7,0.515,-0.249,0.0741,1.01,0.571,-0.0203,-0.152,-0.122,0.138,1.04
C=C[C@H](OC)[C@@H](OC(=O)Nc1ccc(OC)cc1)c1ccc(OC)c(O)c1,0.29,-0.387,0.703,-1.48 (inactive),-0.971,-0.761,-1.91,-1.18,-1.61,-0.385,-1.51,0.369,-1.63,-1.07,-0.137,-0.202,0.0062,-0.358,-0.557,-2.08
COc1ccc([Si](C)(C)[C@H]2[C@H](CC(=O)N(CCO)Cc3ccccc3)O[C@@]3(C(=O)N(Cc4ccc(N5CCC5=O)cc4)c4ccccc43)[C@@H]2C)cc1,0.811,0.0433,0.4,-0.439 (inactive),-0.802,-0.39,-0.443,-0.155,0.183,0.577,-0.403,-3.87,0.271,0.0311,0.705,-0.187,0.0434,-0.231,1.25,1.33
